Active and inactive are the calls of the source. The calls were made as follows: active = hit-call score of the fitted dose curve at least 0.9, where 1 is the maximum; inactive = score below 0.9.

Holding throughout (conditions): mRNA level, 48 h; actives raise or lower the signal
Read-out in assay [1]: Apoptosis regulator Bcl-2 (Homo sapiens) (UniProt P10415)
Description: LTEA_HepaRG_BCL2: Life Technologies and Expression Analysis (LTEA) Assay for Bcl-2 gene using HepaRG (AID 2283475). Summed up: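 Differentiated human HepaRG cells in serum-free induction medium exposed 48 h, in duplicate, to 8-point half-log series from 100 uM in 0.5% DMSO. BCL2 mRNA by qRT-PCR (TaqMan/Fluidigm), normalized to ACTB, GAPDH, POLR2A; bidirectional fit against DMSO.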

Read-out in assay [2]: Bcl-2 (BID) gene, BID (gene 637)
Nature of the assay: LTEA_HepaRG_BID: Life Technologies and Expression Analysis (LTEA) Assay for Bcl-2 (BID) gene using HepaRG (AID 2283476). The procedure, abridged:
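Gene expression by qRT-PCR in HepaRG cells after 48 h exposure, duplicate wells, eight half-log concentrations topping at 100 uM in 0.5% DMSO. Normalized to ACTB, GAPDH, POLR2A; bidirectional fitting relative to DMSO.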

Read-out in assay [3]: Caspase-3 (Homo sapiens) (UniProt P42574)
Nature of the assay: LTEA_HepaRG_CASP3: Life Technologies and Expression Analysis (LTEA) Assay for cysteine-aspartic acid protease (CASP3) using HepaRG (AID 2283477). The procedure, abridged:
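Differentiated HepaRG cells, plated 48 h, were treated in duplicate in serum-free induction medium for 48 h with eight half-log concentrations up to 100 uM in 0.5% DMSO. CASP3 mRNA measured by qRT-PCR, normalized to ACTB, GAPDH, POLR2A.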

Read-out in assay [4]: Cytochrome P450 (CYP1A2), CYP1A2 (gene 1544)
Description: LTEA_HepaRG_CYP1A2: Life Technologies and Expression Analysis (LTEA) Assay for Cytochrome P450 (CYP1A2) using HepaRG (AID 2283479). The procedure, abridged:
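Differentiated human HepaRG cells in serum-free induction medium exposed 48 hours in duplicate to 8 half-log concentrations from 100 uM, 0.5% DMSO. CYP1A2 mRNA quantified by qRT-PCR, normalized to ACTB, GAPDH and POLR2A; bidirectional fitting versus DMSO.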

Read-out in assay [5]: cysteine-aspartic acid protease (CASP8), CASP8 (gene 841)
Nature of the assay: LTEA_HepaRG_CASP8: Life Technologies and Expression Analysis (LTEA) Assay for cysteine-aspartic acid protease (CASP8) using HepaRG (AID 2283480). Summed up:
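HepaRG, 48 h exposure, duplicate wells; 8 conc, half-log from 100 uM, 0.5% DMSO. Serum-free induction medium. CASP8 mRNA by TaqMan qRT-PCR, norm. ACTB/GAPDH/POLR2A; gain/loss fitted vs DMSO.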

Read-out in assay [6]: Cytochrome P450 (CYP2B6), CYP2B6 (gene 1555)
Description: LTEA_HepaRG_CYP2B6: Life Technologies and Expression Analysis (LTEA) Assay for Cytochrome P450 (CYP2B6) using HepaRG (AID 2283481). The procedure, abridged: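 Differentiated human HepaRG cells in serum-free induction medium, dosed in duplicate for 48 h over 8 half-log concentrations topping at 100 uM (0.5% DMSO). CYP2B6 mRNA measured by TaqMan qRT-PCR, normalized to ACTB, GAPDH, POLR2A; bidirectional fit versus DMSO.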

Read-out in assay [7]: Cytochrome P450 2C19 (Homo sapiens) (UniProt P33261)
Nature of the assay: LTEA_HepaRG_CYP2C19: Life Technologies and Expression Analysis (LTEA) Assay for CYP2C19 using HepaRG (AID 2283482). The procedure, abridged: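 Differentiated HepaRG cells in serum-free induction medium exposed 48 h in duplicate, 8 concentrations from 100 uM by half-log steps in 0.5% DMSO. CYP2C19 mRNA measured by TaqMan qRT-PCR, normalized to ACTB, GAPDH, POLR2A. Bidirectional fit versus DMSO.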

Read-out in assay [8]: CYP2C8 (gene 1558)
Description: LTEA_HepaRG_CYP2C8: Life Technologies and Expression Analysis (LTEA) Assay for CYP2C8 using HepaRG (AID 2283483). The procedure, abridged:
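CYP2C8 mRNA induction or loss, by qRT-PCR normalized to ACTB/GAPDH/POLR2A, is read in HepaRG cells after 48 h treatment. Concentrations run from 100 uM down in half-log dilutions, with 0.5% DMSO as vehicle and baseline.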

Read-out in assay [9]: CYP2C9 (gene 1559)
Description: LTEA_HepaRG_CYP2C9: Life Technologies and Expression Analysis (LTEA) Assay for CYP2C9 using HepaRG (AID 2283484). The procedure, abridged: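 Cells plated 48 h, switched to serum-free induction medium, then treated in duplicate for 48 h at eight concentrations (max 100 uM, 0.5% DMSO). RNA then analysed by qRT-PCR for CYP2C9; curves fitted in both directions relative to DMSO.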

Read-out in assay [10]: CYP4A11 (gene 1579)
Description: LTEA_HepaRG_CYP4A11: Life Technologies and Expression Analysis (LTEA) Assay for CYP4A11 using HepaRG (AID 2283486). Summed up:
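Differentiated HepaRG cells, 48 h after plating, exposed in duplicate for 48 h to 8 half-log concentrations up to 100 uM in 0.5% DMSO in serum-free induction medium. CYP4A11 mRNA measured by TaqMan qRT-PCR, normalized to ACTB, GAPDH and POLR2A.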

Read-out in assay [11]: DNA damage-inducible transcript 3 (DDIT3), DDIT3 (gene 1649)
Description: LTEA_HepaRG_DDIT3: Life Technologies and Expression Analysis (LTEA) Assay for DNA damage-inducible transcript 3 (DDIT3) using HepaRG (AID 2283488). Summed up:
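HepaRG cells, 48 h after plating, exposed 48 h in serum-free induction medium to 8 half-log concentrations up to 100 uM in 0.5% DMSO, in duplicate. DDIT3 mRNA measured by TaqMan qRT-PCR, normalized to ACTB, GAPDH and POLR2A. Fitted bidirectionally against DMSO.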

Read-out in assay [12]: Pro-epidermal growth factor (Homo sapiens) (UniProt P01133)
Nature of the assay: LTEA_HepaRG_EGF: Life Technologies and Expression Analysis (LTEA) Assay for Epidermal growth factor (EGF) using HepaRG (AID 2283489). The procedure, abridged: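 HepaRG cells (~100,000/well, 48 h pre-culture) exposed in duplicate for 48 h in serum-free induction medium to 8 half-log concentrations up to 100 uM in 0.5% DMSO. EGF mRNA by qRT-PCR, normalized to ACTB/GAPDH/POLR2A; bidirectional fit versus DMSO.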

Read-out in assay [13]: Early growth response protein 1 (EGR1) transcription factor, EGR1 (gene 1958)
Description: LTEA_HepaRG_EGR1: Life Technologies and Expression Analysis (LTEA) Assay for Early growth response protein 1 (EGR1) transcription factor using HepaRG (AID 2283490). The procedure, abridged: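 Read-out is EGR1 mRNA level by qRT-PCR, normalized to three housekeeping genes and analysed for gain or loss of signal against 0.5% DMSO. Source cells: human HepaRG, treated 48 h at up to 100 uM in half-log dilutions.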

Read-out in assay [14]: Ezrin (EZR), EZR (gene 7430)
Nature of the assay: LTEA_HepaRG_EZR: Life Technologies and Expression Analysis (LTEA) Assay for Ezrin (EZR) using HepaRG (AID 2283491). Summed up:
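EZR transcript levels came from Fluidigm qRT-PCR and were normalized to three housekeeping genes after 48 h chemical exposure of HepaRG cells. Dosing used an 8-point half-log series with a 100 uM top concentration in 0.5% DMSO, tested in duplicate; both directions were fitted versus vehicle.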

Read-out in assay [15]: CYP3A5 (gene 1577)
Nature of the assay: LTEA_HepaRG_CYP3A5: Life Technologies and Expression Analysis (LTEA) Assay for CYP3A5 using HepaRG (AID 2283493). The procedure, abridged: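 HepaRG cells, plated 48 h then in serum-free induction medium, dosed in duplicate for 48 h with eight half-log concentrations up to 100 uM in 0.5% DMSO. Gene mRNA by Fluidigm TaqMan qRT-PCR, normalized to ACTB, GAPDH, POLR2A.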

Read-out in assay [16]: Fatty Acid-Binding Protein 1 (FABP1), FABP1 (gene 2168)
Description: LTEA_HepaRG_FABP1: Life Technologies and Expression Analysis (LTEA) Assay for Fatty Acid-Binding Protein 1 (FABP1) using HepaRG (AID 2283494). The procedure, abridged:
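HepaRG, 48 h post-plating switched to serum-free induction medium, then dosed 48 h (duplicate, 8 pts, ≤100 uM, 0.5% DMSO). RNA → Fluidigm TaqMan qRT-PCR, FABP1 normed to ACTB/GAPDH/POLR2A. Bidirectional curve fit vs DMSO.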

Read-out in assay [17]: Cytochrome P450 3A4 (Homo sapiens) (UniProt P08684)
Description: LTEA_HepaRG_CYP3A4: Life Technologies and Expression Analysis (LTEA) Assay for CYP3A4 using HepaRG (AID 2283487). Summed up: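 Differentiated HepaRG cells, plated 48 h, then dosed 48 h in serum-free induction medium with 0.5% DMSO, 8 half-log concentrations up to 100 uM, duplicate. CYP3A4 mRNA by qRT-PCR, normalized to ACTB/GAPDH/POLR2A; bidirectional fit versus DMSO.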

Read-out in assay [18]: Cytochrome P450 3A7 (Homo sapiens) (UniProt P24462)
Nature of the assay: LTEA_HepaRG_CYP3A7: Life Technologies and Expression Analysis (LTEA) Assay for CYP3A7 using HepaRG (AID 2283492). Summed up:
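Differentiated HepaRG cells in serum-free induction medium exposed 48 h in duplicate to 8-point half-log series from 100 uM top in 0.5% DMSO. CYP3A7 mRNA by qRT-PCR, normalized to ACTB/GAPDH/POLR2A, bidirectional fit versus DMSO.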

Read-out in assay [19]: Cytochrome P450 (CYP24A1), CYP24A1 (gene 1591)
Nature of the assay: LTEA_HepaRG_CYP24A1: Life Technologies and Expression Analysis (LTEA) Assay for Cytochrome P450 (CYP24A1) using HepaRG (AID 2283478). The procedure, abridged:
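HepaRG cells plated 48 h, then exposed in duplicate in serum-free induction medium for 48 h to 8-point half-log series from 100 uM in 0.5% DMSO. CYP24A1 mRNA by Fluidigm qRT-PCR, normalized to ACTB, GAPDH, POLR2A; bidirectional fit versus DMSO.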

Chain of Apoptosis regulator Bcl-2 (Homo sapiens) (P10415 whole entry, looked up): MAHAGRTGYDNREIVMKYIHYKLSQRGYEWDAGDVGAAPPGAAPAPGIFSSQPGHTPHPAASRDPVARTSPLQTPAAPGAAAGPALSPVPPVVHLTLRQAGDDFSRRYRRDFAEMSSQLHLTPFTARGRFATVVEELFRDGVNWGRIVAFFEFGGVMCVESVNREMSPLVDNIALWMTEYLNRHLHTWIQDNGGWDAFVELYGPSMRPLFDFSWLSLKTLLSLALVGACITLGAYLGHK
Chain of Cytochrome P450 2C19 (Homo sapiens) (P33261 whole entry, looked up): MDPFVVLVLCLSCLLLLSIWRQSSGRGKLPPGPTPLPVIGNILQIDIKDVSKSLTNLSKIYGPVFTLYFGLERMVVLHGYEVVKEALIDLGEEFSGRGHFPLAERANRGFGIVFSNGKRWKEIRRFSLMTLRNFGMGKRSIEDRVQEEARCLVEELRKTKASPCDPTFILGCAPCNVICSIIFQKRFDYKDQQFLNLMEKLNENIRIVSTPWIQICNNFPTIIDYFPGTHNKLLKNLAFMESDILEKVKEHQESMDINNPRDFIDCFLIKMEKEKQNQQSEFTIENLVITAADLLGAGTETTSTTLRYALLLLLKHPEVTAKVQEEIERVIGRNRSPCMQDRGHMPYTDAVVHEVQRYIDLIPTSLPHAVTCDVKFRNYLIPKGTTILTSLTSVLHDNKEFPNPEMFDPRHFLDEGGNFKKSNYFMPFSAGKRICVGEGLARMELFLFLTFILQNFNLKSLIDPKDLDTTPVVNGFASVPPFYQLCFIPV
Chain of Caspase-3 (Homo sapiens) (P42574 whole entry, looked up): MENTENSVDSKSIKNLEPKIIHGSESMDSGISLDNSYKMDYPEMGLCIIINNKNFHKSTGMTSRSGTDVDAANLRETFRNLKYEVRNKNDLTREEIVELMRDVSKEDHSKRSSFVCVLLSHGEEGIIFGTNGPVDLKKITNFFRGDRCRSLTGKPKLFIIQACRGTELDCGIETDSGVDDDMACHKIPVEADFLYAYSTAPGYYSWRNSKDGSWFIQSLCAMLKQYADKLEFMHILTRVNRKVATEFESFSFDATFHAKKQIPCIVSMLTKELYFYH
Chain of Cytochrome P450 3A4 (Homo sapiens) (P08684 whole entry, looked up): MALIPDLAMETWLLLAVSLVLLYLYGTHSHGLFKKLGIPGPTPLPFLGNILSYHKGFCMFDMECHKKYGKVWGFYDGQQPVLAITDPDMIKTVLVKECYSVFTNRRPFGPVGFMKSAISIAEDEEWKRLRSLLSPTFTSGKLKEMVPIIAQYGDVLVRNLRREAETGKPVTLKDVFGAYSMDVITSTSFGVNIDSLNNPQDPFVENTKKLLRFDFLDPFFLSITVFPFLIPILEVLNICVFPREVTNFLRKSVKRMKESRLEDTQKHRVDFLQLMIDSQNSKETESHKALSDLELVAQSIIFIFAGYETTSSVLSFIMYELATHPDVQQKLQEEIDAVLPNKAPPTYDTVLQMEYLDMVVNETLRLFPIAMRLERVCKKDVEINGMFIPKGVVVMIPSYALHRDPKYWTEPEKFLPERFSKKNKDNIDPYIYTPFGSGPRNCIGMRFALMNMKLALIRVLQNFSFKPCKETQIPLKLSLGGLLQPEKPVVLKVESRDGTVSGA
Chain of Cytochrome P450 3A7 (Homo sapiens) (P24462 whole entry, looked up): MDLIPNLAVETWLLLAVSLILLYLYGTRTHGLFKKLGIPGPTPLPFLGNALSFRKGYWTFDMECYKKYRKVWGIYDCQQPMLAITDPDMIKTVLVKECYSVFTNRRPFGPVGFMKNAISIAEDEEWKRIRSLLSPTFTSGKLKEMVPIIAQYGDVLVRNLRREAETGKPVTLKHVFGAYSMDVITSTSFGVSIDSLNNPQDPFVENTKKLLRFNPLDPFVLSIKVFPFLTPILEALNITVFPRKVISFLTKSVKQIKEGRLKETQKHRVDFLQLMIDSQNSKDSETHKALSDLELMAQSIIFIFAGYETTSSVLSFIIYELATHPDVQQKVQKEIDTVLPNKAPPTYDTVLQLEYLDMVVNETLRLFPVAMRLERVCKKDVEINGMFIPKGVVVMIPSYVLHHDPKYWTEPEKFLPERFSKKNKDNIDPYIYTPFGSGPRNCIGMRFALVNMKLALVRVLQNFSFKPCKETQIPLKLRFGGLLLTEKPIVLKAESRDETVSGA

In the case of `Clc1ccccc1C(c1ccccc1)(c1ccccc1)n1ccnc1`, the AC50 (commonly the midpoint of the concentration-response curve, whichever way the signal moves) in assay [1] is 23 µM (active); in assay [4] it was 7.26 µM (active); in [6], 26 µM (active); in assay [7], 27.4 µM (active); in [8], 23.9 µM (active); in assay [9], 93.4 µM (active). Also, the AC50 in [10] is 15.8 µM (active); in [11], 86.5 µM (active); in [12] it was 15.8 µM (active); in assay [13] it was 71.5 µM (active); in [16] it was 18.1 µM (active). In addition, the result in assay [2], in [3], in assay [5], in assay [14] and in assay [15] was inactive.

Take `Cc1cc2c(cc1C(F)(F)F)N(C(=O)Nc1ccc(Oc3cccnc3C)nc1)CC2`: the call in [1], in assay [3], in assay [7], in [8], in assay [11] and in assay [12] was inactive. Further, the call in assay [13], in assay [14] and in assay [18] was inactive. The concentration at half-maximal activity (AC50) was 75 µM (active) in assay [2]; 2.31 µM (active) in [4]; 73.6 µM (active) in assay [5]; 12.2 µM (active) in [6]; 46 µM (active) in assay [9]; 52.6 µM (active) in assay [10]. For the same molecule, the AC50 is 1.89 µM (active) in assay [17], 73.1 µM (active) in [15] and 11.6 µM (active) in assay [16].

For `CC(C)(c1cc(Br)c(O)c(Br)c1)c1cc(Br)c(O)c(Br)c1`, the molecule was classed as inactive in assay [1], in [2], in assay [19], in assay [4], in [7] and in assay [8]. In addition, the outcome in assay [9], in assay [10], in [17], in assay [11], in assay [12] and in assay [14] was inactive. Also, the molecule was called inactive in assay [15] and in [16]. In addition, the AC50 in assay [6] was 89.3 µM (active); in assay [13], 76.1 µM (active); in assay [18], 9.73 µM (active).

The record behind these values is PubChem BioAssay (EPA / NIEHS).
